Experimental data reported in PubChem BioAssay (Tox21).
Records with an inconclusive call do not appear. Calls of active or inactive are those of the source. Unless noted, calls follow the shape of the dose curve; as a rule, active = well fitted curve in the direction sought with a large enough effect in the repeat runs; inconclusive = weak or mixed curves; inactive = no such curve, though single readings can be large; an effect the other way counts as inactive or inconclusive.

What was measured:
[1] = qHTS assay to identify small molecule agonists of the estrogen receptor beta (ER-beta) signaling pathway - cell viability counter screen (AID 1259380); also: nearly all actives have a fitted effect of over 30% in size
In short: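 Compounds dissolved in DMSO were pin-transferred onto ER-beta-UAS-bla HEK293T cells that had settled 6 hr, and exposure ran 16 hr at 37C. Following the reporter read, CellTiter-Glo luminescence after 30 min at room temperature indicated cytotoxicity.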

[2] = qHTS assay to identify small molecule antagonists of the estrogen receptor beta (ER-beta) signaling pathway - cell viability counter screen (AID 1259382);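 also: HEK293T cells carrying ER-beta-UAS-bla reporter stimulated with estradiol; series mostly up to about 92 µM; nearly all actives have a fitted effect of over 55% in size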
In short: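 CellTiter-Glo ATP luminescence measured after the LiveBLAzer read in the same wells; ER-beta-UAS-bla HEK293T cells, 16 hr compound treatment with 1nM 17-beta-estradiol agonist at 37C, 5% CO2.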

[3] = molecular target: Estrogen receptor (Homo sapiens) (UniProt P03372); test: qHTS assay to identify small molecule agonists of the estrogen receptor alpha (ER-alpha) signaling pathway in the presence of an antagonist (AID 1259383; calls by dose curve; also: top concentration of the series differs between compounds; nearly all actives have a fitted effect of over 15% in size)
In short: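 Luminescent ERE-luciferase reporter, VM7Luc4E2 cells (endogenous ER-alpha); 10.0nM ICI-182,780 final; 15-point compound titration; 22hr at 37C; ONE-Glo, 30min RT.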

[4] = qHTS assay to identify small molecule agonists of the estrogen receptor alpha (ER-alpha) signaling pathway in the presence of an antagonist - cell viability counter screen (AID 1259386);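 also: series mostly up to about 92 µM; cells exposed to compounds for 22 h at 37 °C before the viability read; nearly all actives have a fitted effect of over 30% in size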
In short: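 Using estrogen-depleted VM7Luc4E2 cells, the 15-concentration compound series was applied together with 10.0nM ICI-182,780 and incubated 22hr at 37C/5% CO2. Cell viability was then scored by CellTiter-Fluor.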

[5] = molecular target: Progesterone receptor (Homo sapiens) (UniProt P06401); test: qHTS assay to identify small molecule agonists of the progesterone receptor (PR) signaling pathway (AID 1346784; calls by dose curve; also: nearly all actives have a fitted effect of over 30% in size)
In short: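 Using charcoal-stripped serum (2%) to limit endogenous steroids, PR-UAS-bla HEK 293T cells received compounds for 16 hr at 37C after 6 hr plating; beta-lactamase FRET fluorescence was recorded following 2 hr substrate loading at room temperature.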

[6] = molecular target: Progesterone receptor (Homo sapiens) (UniProt P06401); test: qHTS assay to identify small molecule antagonists of the progesterone receptor (PR) signaling pathway (AID 1346795; active = well fitted inhibition curve with a large enough effect in the signal ratio in the repeat runs, not every such curve was filed as active; the % refers to the signal ratio)
In short: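 Inhibition of R5020-induced (1 nM final) beta-lactamase reporter signal in PR-UAS-bla HEK293T cells was scored by FRET fluorescence after overnight (16 hr) compound treatment.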

[7] = qHTS assay to identify small molecule antagonists of the progesterone receptor (PR) signaling pathway - cell viability counter screen (AID 1346798); also: series mostly up to about 92 µM; nearly all actives have a fitted effect of over 50% in size
In short: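 ATP content as viability readout: CellTiter-Glo luminescence, 30 min room temperature, in PR-UAS-bla HEK293T cells after 16 hr compound/R5020 treatment at 37C and 5% CO2.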

[8] = qHTS assay to identify small molecule agonists of the progesterone receptor (PR) signaling pathway - cell viability counter screen (AID 1346799; calls by dose curve; also: nearly all actives have a fitted effect of over 45% in size)
In short: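 Cytotoxicity in PR-bla HEK293T cells: 16 h compound, 37C; CellTiter-Glo added post-FRET read; luminescence after 30 min RT.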

[9] = qHTS assay to identify small molecule antagonists of the TGF-beta/Smad signaling pathway - cell viability counter screen (AID 1346824); also: nearly all actives have a fitted effect of over 50% in size
In short: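 SBE-bla HEK 293T cells, incubated overnight, then compound plus 0.25 ng/mL TGF-beta1 (stock added) for 5 hr at 37 C. Viability was read in the same wells by CellTiter-Glo luminescence after 30 min at room temperature.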

[10] = qHTS assay to identify small molecule agonists of the TGF-beta/Smad signaling pathway - cell viability counter screen (AID 1346829); also: top concentration of the series differs between compounds; nearly all actives have a fitted effect of over 45% in size
In short: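 Tox21 qHTS format: SBE-bla HEK 293T cells treated with DMSO-dissolved compounds for 5 hr; CellTiter-Glo luminescence after 30 min at room temperature.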

[11] = qHTS assay to identify small molecule agonists of the TGF-beta/Smad signaling pathway (AID 1346859; active = well fitted activation curve with a large enough effect in the signal ratio in the repeat runs, not every such curve was filed as active; the % refers to the signal ratio; also: series mostly up to about 77 µM)
In short: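 Stable Smad binding element-beta-lactamase HEK 293T cells; 5 hr compound exposure at 37 C under 5% CO2; 2 hr room-temperature substrate step; fluorescence excited at 405 nm, collected at 460 nm and 530 nm.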

[12] = molecular target: Thyrotropin-releasing hormone receptor (Homo sapiens) (UniProt P34981); test: qHTS assay to identify small molecule antagonists of the thyrotropin-releasing hormone receptor (TRHR) signaling pathway (AID 1346877; active = well fitted inhibition curve with a large enough effect in the repeat runs, not every such curve was filed as active; also: series mostly up to about 51 µM)
In short: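 Calcium signal in dye-loaded TRHR/HEK293 cells; compounds added 5 min before TRH (1 nM final); fluorescence monitored 3 min at 1 s steps.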

[13] = molecular target: Thyrotropin-releasing hormone receptor (Homo sapiens) (UniProt P34981); test: qHTS assay to identify small molecule agonists of the thyrotropin-releasing hormone receptor (TRHR) signaling pathway (AID 1346891; calls by dose curve;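 also: HEK293 cells expressing TRHR with calcium dye readout; series mostly up to about 58 µM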)
In short: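 In 1536-format, 1500 TRHR-Hek293 cells per well grew 18 h, took up calcium dye for 2 h at 37 °C, received compound, and were read kinetically; 15-point titrations, triplicates.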

[14] = Human pregnane X receptor (PXR) small molecule agonists, qHTS cell viability counter screen (AID 1346977); also: nearly all actives have a fitted effect of over 50% in size
In short: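 Readout is CellTiter-Fluor fluorescence from PXR-Luc HepG2 cells. Plated cells rested 5hr, then were treated with compounds for 24hr at 37C and 5% CO2, with reagent present during the last hour.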

[15] = Caspase-3/7 induction in HepG2 cells by small molecules, qHTS assay (AID 1346978); also: nearly all actives have a fitted effect of over 15% in size
In short: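 Wild-type HepG2 cells, 2,000/well, settled 5 hr at 37 C and 5% CO2, then compound-treated for 17 hr; caspase-3/7 activity read by luminescent Caspase-Glo 3/7 after 30 min at room temperature.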

[16] = Caspase-3/7 induction in CHO-K1 cells by small molecules, qHTS assay (AID 1346980); also: nearly all actives have a fitted effect of over 15% in size
In short: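 Wild-type CHO-K1 cells exposed to compounds for 17hr at 37 C, 5% CO2. Caspase-3/7 activity then measured by Caspase-Glo 3/7 luminescence after 30min at room temperature.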

[17] = Caspase-3/7 induction in CHO-K1 cells by small molecules, qHTS cell viability counter screen (AID 1346979); also: nearly all actives have a fitted effect of over 35% in size
In short: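 To flag cytotoxic compounds, treated CHO-K1 wild-type cells were given CellTiter-Fluor at 16hr and read fluorescently after 1hr at 37C; the caspase-3/7 luminescence was measured in these same wells.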

[18] = molecular target: Thyrotropin receptor (Homo sapiens) (UniProt P16473); test: qHTS assay to identify small molecule antagonists of the thyroid stimulating hormone receptor (TSHR) signaling pathway (AID 1259385; calls by dose curve; also: nearly all actives have a fitted effect of over 20% in size)
In short: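 TSHR-HEK293 cells (800/well) plated 18 h, then compounds with Ro20-1724 and TSH at 1.5 ng/mL final, 30 min at room temperature. cAMP quantified by HTRF (cAMP-d2/anti-cAMP-cryptate, 1 h); 15 concentrations in triplicate.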

[19] = qHTS assay to identify small molecule agonists or antagonists of the thyroid stimulating hormone receptor (TSHR) signaling pathway - wild type cell line counter screen (AID 1259384; calls by dose curve)
In short: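 Wild-type Hek293 cells, 800/well, 18 h at 37C, then compound with Ro20-1724 for 30 min RT. cAMP by HTRF (cAMP-d2/anti-cAMP cryptate), 1 h RT, fluorescence read. 15 concentrations, triplicates.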

Measured: Potency

Chain of Estrogen receptor (Homo sapiens) (P03372 whole entry, looked up): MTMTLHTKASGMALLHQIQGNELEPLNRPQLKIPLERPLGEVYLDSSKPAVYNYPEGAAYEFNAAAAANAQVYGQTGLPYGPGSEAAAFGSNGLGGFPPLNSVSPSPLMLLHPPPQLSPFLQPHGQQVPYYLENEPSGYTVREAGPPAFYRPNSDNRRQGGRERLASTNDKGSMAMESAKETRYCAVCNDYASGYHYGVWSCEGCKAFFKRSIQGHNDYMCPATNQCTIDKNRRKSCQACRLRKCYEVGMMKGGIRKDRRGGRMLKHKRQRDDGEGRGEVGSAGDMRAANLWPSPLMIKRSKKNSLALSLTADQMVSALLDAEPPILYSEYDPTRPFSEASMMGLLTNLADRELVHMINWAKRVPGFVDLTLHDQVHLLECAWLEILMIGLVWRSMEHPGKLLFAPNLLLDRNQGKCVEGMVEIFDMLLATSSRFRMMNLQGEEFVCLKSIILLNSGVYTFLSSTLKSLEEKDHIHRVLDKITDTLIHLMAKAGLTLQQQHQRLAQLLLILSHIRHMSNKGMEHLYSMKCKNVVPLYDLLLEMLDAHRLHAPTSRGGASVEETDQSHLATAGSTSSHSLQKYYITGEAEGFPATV
Chain of Progesterone receptor (Homo sapiens) (P06401 whole entry, looked up): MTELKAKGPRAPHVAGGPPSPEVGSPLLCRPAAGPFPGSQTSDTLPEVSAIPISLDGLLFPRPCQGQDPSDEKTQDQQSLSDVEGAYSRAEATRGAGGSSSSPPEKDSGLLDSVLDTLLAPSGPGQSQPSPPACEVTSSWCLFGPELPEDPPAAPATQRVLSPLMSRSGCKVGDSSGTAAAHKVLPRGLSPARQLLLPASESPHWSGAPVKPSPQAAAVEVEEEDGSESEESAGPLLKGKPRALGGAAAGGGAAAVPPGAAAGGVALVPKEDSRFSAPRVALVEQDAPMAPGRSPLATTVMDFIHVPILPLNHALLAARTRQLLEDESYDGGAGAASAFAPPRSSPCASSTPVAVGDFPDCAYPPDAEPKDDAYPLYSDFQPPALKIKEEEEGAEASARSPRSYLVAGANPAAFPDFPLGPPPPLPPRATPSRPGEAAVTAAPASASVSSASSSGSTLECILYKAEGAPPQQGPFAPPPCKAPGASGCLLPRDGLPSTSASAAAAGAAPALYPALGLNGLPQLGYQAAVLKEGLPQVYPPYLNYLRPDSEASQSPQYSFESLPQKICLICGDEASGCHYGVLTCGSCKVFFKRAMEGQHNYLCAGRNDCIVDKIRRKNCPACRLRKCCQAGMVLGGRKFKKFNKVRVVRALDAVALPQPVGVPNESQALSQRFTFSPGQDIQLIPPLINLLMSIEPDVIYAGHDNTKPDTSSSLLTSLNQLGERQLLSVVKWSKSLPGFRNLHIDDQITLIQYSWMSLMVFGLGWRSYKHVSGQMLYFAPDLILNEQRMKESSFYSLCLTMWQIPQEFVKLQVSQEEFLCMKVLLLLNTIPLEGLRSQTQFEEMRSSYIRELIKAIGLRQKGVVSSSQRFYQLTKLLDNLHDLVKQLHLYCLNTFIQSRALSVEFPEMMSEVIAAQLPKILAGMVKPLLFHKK
Chain of Thyrotropin-releasing hormone receptor (Homo sapiens) (P34981 whole entry, looked up): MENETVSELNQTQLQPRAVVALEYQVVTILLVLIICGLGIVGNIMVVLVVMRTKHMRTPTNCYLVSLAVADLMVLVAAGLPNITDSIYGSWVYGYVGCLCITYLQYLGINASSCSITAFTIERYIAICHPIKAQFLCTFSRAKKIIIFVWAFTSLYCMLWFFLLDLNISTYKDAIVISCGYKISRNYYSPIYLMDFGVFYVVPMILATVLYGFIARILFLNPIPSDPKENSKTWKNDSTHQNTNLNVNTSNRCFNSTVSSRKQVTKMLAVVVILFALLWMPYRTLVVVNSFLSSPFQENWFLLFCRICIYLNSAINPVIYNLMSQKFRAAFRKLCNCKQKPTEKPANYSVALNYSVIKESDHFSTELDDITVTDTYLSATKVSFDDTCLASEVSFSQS
Chain of Thyrotropin receptor (Homo sapiens) (P16473 whole entry, looked up): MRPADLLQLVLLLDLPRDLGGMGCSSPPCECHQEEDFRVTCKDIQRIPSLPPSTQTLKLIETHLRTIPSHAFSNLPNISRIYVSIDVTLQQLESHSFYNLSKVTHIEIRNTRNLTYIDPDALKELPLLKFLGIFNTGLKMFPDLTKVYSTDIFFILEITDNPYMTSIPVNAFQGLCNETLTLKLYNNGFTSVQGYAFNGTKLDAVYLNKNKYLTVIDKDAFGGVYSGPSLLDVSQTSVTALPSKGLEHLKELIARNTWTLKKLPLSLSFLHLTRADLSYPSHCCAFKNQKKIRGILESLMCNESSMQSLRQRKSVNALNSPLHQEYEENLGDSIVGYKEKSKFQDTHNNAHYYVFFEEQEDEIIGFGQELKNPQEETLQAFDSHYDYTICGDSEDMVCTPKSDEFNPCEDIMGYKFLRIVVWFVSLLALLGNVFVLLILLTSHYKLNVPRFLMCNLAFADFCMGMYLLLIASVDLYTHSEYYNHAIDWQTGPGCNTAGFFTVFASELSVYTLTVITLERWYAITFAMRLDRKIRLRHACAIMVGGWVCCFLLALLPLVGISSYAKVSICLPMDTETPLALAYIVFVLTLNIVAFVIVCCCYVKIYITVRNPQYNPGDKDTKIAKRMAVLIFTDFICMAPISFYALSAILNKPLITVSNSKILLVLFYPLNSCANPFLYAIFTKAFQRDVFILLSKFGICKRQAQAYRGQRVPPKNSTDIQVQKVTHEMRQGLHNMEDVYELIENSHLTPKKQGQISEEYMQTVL

O=[N+]([O-])c1ccc(/C=C/c2ccc([N+](=O)[O-])cc2S(=O)(=O)O)c(S(=O)(=O)O)c1
not listed: [17] | [18] | [19]
inactive: all other assays above

c1c[nH]cn1
not listed: [18] | [19]
inactive: all other assays above

COS(C)(=O)=O
not listed: [5] | [6] | [19]
inactive: all other assays above

CC(C)c1ccc(S(=O)(=O)O)cc1
not listed: [12] | [13] | [17] | [19]
inactive: all other assays above

CCCCC(CC)COC(=O)CS (centres undefined)
not listed: [3]
inactive: all other assays above

COc1ccc(Nc2ccccc2)c(C)c1
not listed: [19]
inactive: all other assays above

CCCCCC(N)=O
not listed: [3] | [17]
inactive: all other assays above

Cc1ccc2oc(=O)ccc2c1
not listed: [18] | [19]
inactive: all other assays above
